Results as given in the supplement of paper PMC4166925.
± gives the standard deviation of the averaged measurements. Whole data set: some 33,000 sequences, median “E-score (dimensionless, -0.5 to 0.5)” near -0.049, cut for the highest 2% near 0.37. This is one part of a sample in which the highest values are shown more often than they occur.

tested on: T1, PmTbr T-box DNA-binding domain (GST fusion); assay: PBM E-score of 8-mer (E-score (dimensionless, -0.5 to 0.5)); Tbr is Tbrain of the sea star Patiria miniata (Pm) or the sea urchin Strongylocentrotus purpuratus (Sp); higher = stronger binding preference; conditions: the construct has about 5 more residues each side
T1 sequence: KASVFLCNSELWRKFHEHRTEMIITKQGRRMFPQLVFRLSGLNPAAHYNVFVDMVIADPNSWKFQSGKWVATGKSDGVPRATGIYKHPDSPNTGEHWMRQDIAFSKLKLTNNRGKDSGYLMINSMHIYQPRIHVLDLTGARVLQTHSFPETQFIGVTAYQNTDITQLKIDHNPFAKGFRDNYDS
How it was run: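 Primer extension turned Universal Agilent oligonucleotide arrays double-stranded. They were incubated with 200 nM protein in PBS (pH 7.5); the protein was a GST-fused Tbr T-box DNA-binding domain expressed in BL21 E. coli at 20 °C and purified on glutathione. Every ungapped 8-mer was scored from the scanned, quantified probe intensities, and the Universal PBM Analysis Suite gave each an enrichment E-score averaged over duplicate arrays.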

Sequence	PBM E-score of 8-mer
GTGCCAAA	0.421 ± 0.017
CCAAGGGA	0.0414 ± 0.029
AGAAGGTA	-0.2003 ± 0.00059
ACAGCTAC	0.115 ± 0.032
AACTTAAT	-0.0144 ± 0.063
TCACCCCA	0.277 ± 0.028
CTGTTAAC	0.281 ± 0.055
ATCGCACA	0.3241 ± 0.00047
GCTCGCCC	-0.213 ± 0.052
ACTCACTA	0.144 ± 0.02
GCAAACCC	-0.0342 ± 0.058
AACGCCTA	0.279 ± 0.034
CCCCTCTA	-0.143 ± 0.088
ATACCTGG	0.139 ± 0.025
AATCGCAT	0.0479 ± 0.038
GATAGCAA	0.202 ± 0.052
GATATCAC	0.331 ± 0.021
CTTGACAC	0.43 ± 0.023
GTGTGAGA	0.4583 ± 0.0027
GTAGTCGA	-0.0608 ± 0.0079
CTCACCTA	0.4081 ± 0.0035
GTGACAAA	0.428 ± 0.029
GTCCCCAA	-0.071 ± 0.1
AAAGTGAT	0.299 ± 0.012
CGAGGAGC	-0.0722 ± 0.028

Sequence	PBM E-score of 8-mer
CTCGACAA	0.131 ± 0.017
ATTCCTCG	-0.0674 ± 0.053
CCCCCAGA	-0.116 ± 0.043
ACCGACCC	0.00535 ± 0.068
AAATTCTT	-0.155 ± 0.029
GATGCACC	-0.0938 ± 0.034
AAGTGTAT	0.019 ± 0.037
GCCACCCC	0.208 ± 0.0084
ACGCGTGA	0.38 ± 0.012
GTGCCAAC	0.403 ± 0.0056
ATATACGA	-0.298 ± 0.059
ACCGGTCC	-0.276 ± 0.048
AGGTGGGA	0.418 ± 0.01
ATCTCTCA	0.226 ± 0.023
CATTCACG	0.229 ± 0.041
ACAGATAC	-0.0952 ± 0.059
AGTAACAA	0.167 ± 0.0063
CCTAAAAC	-0.00751 ± 0.035
ACACATCA	0.299 ± 0.017
AGGTGATA	0.468 ± 0.0054
GACCTTAC	-0.313 ± 0.028
ATTGCCTA	-0.134 ± 0.077
CGACGCAC	-0.0252 ± 0.048
CAATAGTG	0.127 ± 0.061
AAACACCT	0.4565 ± 0.0016

Sequence	PBM E-score of 8-mer
ACTCGCGA	0.38 ± 0.0065
ATGTCAGA	-0.162 ± 0.069
GACATCTC	-0.14 ± 0.016
CGTGTGAA	0.4524 ± 0.0013
CTGTCAAG	0.2006 ± 0.0012
CATAGCAC	0.306 ± 0.029
CTAACACA	0.374 ± 0.035
GACACCCA	0.388 ± 0.032
AAGGTGTA	0.404 ± 0.026
CTTGTTAA	0.236 ± 0.09
TTGTTAAA	0.199 ± 0.035
ACCAAAAA	-0.124 ± 0.021
ATCAGAAG	-0.0178 ± 0.033
AAAAGGTC	-0.0764 ± 0.033
CAGCCAGA	-0.0394 ± 0.019
GCACCAGA	-0.03 ± 0.061
AGAGTGAA	0.0596 ± 0.056
TGTTAACA	0.38 ± 0.0039
AAGTGTCA	0.4726 ± 0.0035
TCTAAGAA	-0.239 ± 0.028
AGCCACGC	-0.0441 ± 0.025
TACCTCAA	-0.132 ± 0.028
CTGCCACA	0.226 ± 0.014
AACCTCAC	0.219 ± 0.015
GCATGTAA	-0.124 ± 0.0041

Sequence	PBM E-score of 8-mer
CGTGTTTA	0.0204 ± 0.033
CTCCTGCC	-0.0358 ± 0.0023
AGGTTAAG	-0.186 ± 0.083
AGGGTGGC	0.191 ± 0.011
AACACCAG	0.335 ± 0.022
GAAGTGAC	0.379 ± 0.017
TACCTTGA	0.00793 ± 0.011
CGATGTTA	-0.192 ± 0.016
CCTTGAGC	-0.11 ± 0.019
GTTCGCGA	0.338 ± 0.019
ATAGCACG	0.358 ± 0.017
GTGTGACA	0.4709 ± 0.0035
CCAGCTGA	-0.0424 ± 0.022
AGGCGACG	0.268 ± 0.0026
CGTGAGAG	0.265 ± 0.0088
AGGCGTCA	0.4194 ± 0.0035
GGTGGGCA	0.0512 ± 0.038
GAAGTGCC	0.263 ± 0.019
GCTCACAA	0.132 ± 0.037
CGTGTCCA	0.00534 ± 0.099
GGTGTAAA	0.418 ± 0.0026
AAGGTGGA	-0.0394 ± 0.074
GTCACCGA	0.127 ± 0.041
AGAGGTTC	-0.124 ± 0.022
ACTGCACG	-0.149 ± 0.031

Sequence	PBM E-score of 8-mer
ACCATTGG	-0.068 ± 0.046
AATCACAA	0.199 ± 0.0027
ACTTGTCA	0.4044 ± 0.0039
ATCTCACC	0.409 ± 0.0061
CCACCCTC	0.0601 ± 0.017
TCTGGAAA	-0.131 ± 0.019
ATGACCAT	-0.23 ± 0.0083
GAGTGTAC	-0.079 ± 0.061
ACAGATGA	0.00068 ± 0.05
ATGTGACA	0.4393 ± 0.0026
AACACCCT	0.433 ± 0.017
CAGTCCTC	-0.118 ± 0.032
GGTCGATA	0.0375 ± 0.069
AGGTGGTC	-0.0579 ± 0.012
AGACAGAG	-0.139 ± 0.052
AGTGTCAC	0.449 ± 0.0029
ACCACCAT	0.1243 ± 0.0012
GAAGATCC	-0.101 ± 0.034
ACAAGTAT	0.112 ± 0.028
ATAACACG	0.325 ± 0.05
ACCAACTA	-0.0247 ± 0.12
ATGGGCTC	-0.154 ± 0.16
ACATTCGC	0.267 ± 0.042
ACGAGGTA	-0.046 ± 0.031
AGATGGAC	-0.281 ± 0.02

Sequence	PBM E-score of 8-mer
ACGATGTG	0.25 ± 0.067
TACTTAGA	0.0947 ± 0.0054
CCTTCACG	0.213 ± 0.0063
CGTTGTTA	0.157 ± 0.043
CACCAGGG	0.0472 ± 0.096
ACTCCACC	-0.0966 ± 0.022
ATGGCACC	0.387 ± 0.011
ATCACTAG	0.0709 ± 0.015
ACTAACAA	0.214 ± 0.032
ACACGTGT	0.403 ± 0.023
AGGCGCTA	0.4421 ± 0.0025
ACACATAT	0.386 ± 0.0052
ACCTGCGT	0.112 ± 0.063
ACGCATTC	0.0134 ± 0.0026
GGTGACGA	0.429 ± 0.013
AACACGGC	0.162 ± 0.017
CCCTAATA	-0.219 ± 0.027
AAGGTGTG	0.4811 ± 0.0016
GAGTGACC	-0.0846 ± 0.0063
CGGTGCCA	0.195 ± 0.0034
CCCTGGGA	-0.131 ± 0.0026
CTCCGTCC	-0.281 ± 0.02
GCCGTGCC	0.0438 ± 0.036
AGTGACAG	0.357 ± 0.0084
ACTGCGAT	0.107 ± 0.048

Sequence	PBM E-score of 8-mer
GACACTCC	0.336 ± 0.029
GGAGTTCA	-0.0635 ± 0.036
CACCTACA	0.407 ± 0.013
GGGGTGTA	0.175 ± 0.0049
CGGTCAAA	-0.18 ± 0.0046
AAACCATC	-0.0959 ± 0.018
AGTGTCGG	0.38 ± 0.0074
CGTGACTC	0.0879 ± 0.021
AGGTGGCC	0.0319 ± 0.077
AAACATTC	-0.0525 ± 0.037
GGTTGACA	0.3518 ± 0.0019
CCTCGCAC	0.42 ± 0.014
ACACCGGT	0.22015 ± 2.8e-05
GGAGAGGA	-0.1 ± 0.0036
GCCACACC	0.394 ± 0.024
CCCACTCG	0.0373 ± 0.049
GGCATTTA	0.00349 ± 0.0029
GCCTCTGA	0.0009 ± 0.067
AATGCAGG	-0.116 ± 0.0066
GGTCGCAC	0.373 ± 0.018
AGTCGAGG	0.0125 ± 0.11
GCTCGCAC	0.42 ± 0.025
CGGCGTGA	0.327 ± 0.0041
GAACCTGC	-0.162 ± 0.0065
AATGTCAA	0.0345 ± 0.052

Sequence	PBM E-score of 8-mer
TACCCATA	-0.104 ± 0.024
GCATTGCA	-0.0859 ± 0.03
AGTGTGGA	0.354 ± 0.0036
CTAACATC	-0.1377 ± 0.00032
GCAAAGGA	-0.229 ± 0.021
CTTGACAA	0.328 ± 0.0034
ATAGCCAA	-0.2 ± 0.05
GGAAACCA	-0.1389 ± 0.00081
CGAGTGCA	-0.0272 ± 0.087
ACCCAGTA	-0.234 ± 0.012
ATCACTTC	0.293 ± 0.015
AGTGTCGA	0.4188 ± 0.0041
ATTGACAC	0.412 ± 0.0065
ACTCACAT	-0.0309 ± 0.043
AACGTGTA	0.156 ± 0.04
TTGAGAAA	0.0227 ± 0.14
GATAACGC	0.246 ± 0.0034
ATCACATA	0.297 ± 0.028
TACTTGAA	-0.262 ± 0.037
AGTGCGGA	0.265 ± 0.0086
ATCACATC	0.195 ± 0.058
AACACCCC	0.433 ± 0.0072
GGCACCCC	0.244 ± 0.03
AACTTCAC	0.0623 ± 0.061
TACACCAA	0.0439 ± 0.018

Sequence	PBM E-score of 8-mer
GATGCCAC	0.182 ± 0.072
AGTCATAT	-0.234 ± 0.069
CATTCAGG	0.0358 ± 0.077
CCTAGATC	-0.0223 ± 0.021
ACCACCCT	0.0583 ± 0.021
AAAAGTGG	0.107 ± 0.0099
AGTCGCAC	0.395 ± 0.026
CCTCGCAA	0.118 ± 0.0037
CAGCATTA	-0.0723 ± 0.024
CGGTGCGA	0.35 ± 0.017
CGAAAGCC	-0.0801 ± 0.046
ATGTTATA	-0.0814 ± 0.076
TGGCTGAA	-0.23 ± 0.083
AGTTGTCA	0.4064 ± 0.0017
ACAAGGTG	0.429 ± 0.006
ATCGACAA	0.222 ± 0.036
CGCTAACG	0.3714 ± 0.0037
GCATAGTA	-0.202 ± 0.024
TGTGTCAA	0.372 ± 0.014
